Consider 36 compounds from PubChem BioAssay (NCATS).

Values joined by “and” are separate entries in the source; they are usually repeats but may differ in a detail not shown here. Equal values may be shown once. Results filed as inconclusive are left out. Where a structure was tested more than once in an assay, its records may differ in their call. A number with no mark means an inactive call. Active and inactive are the calls of the source. Calls follow the shape of the dose curve; as a rule, active = well fitted inhibition curve with a large enough effect; inconclusive = small, poorly fitted or top-dose-only effect; inactive = flat fitted curve, though single readings scatter.
% is scaled to controls: 0 for no effect and ±100 for the full control effect; potency is read from the fitted curve at half-maximal effect.

The first assay concerns HaCat. Kind of assay: Cytotoxic Profiling of Annotated Libraries Using Quantitative High-Throughput Screening (AID 1296008). Also: nearly all actives have a fitted effect of over 60% in size. The following applies: Five cell lines viability, CellTiter-Glo ATP luminescence, 48-72 h; max response: hits give low values. Put shortly:
(§1)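 Cytotoxicity was measured as CellTiter-Glo ATP luminescence, read after 10 min at room temperature. Compound treatment of the cells lasted 48 or 72 hr at 37 degrees Celsius in a qHTS format.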
Consider `O=C(O)c1cc(-c2ccccc2)nc2ccccc12`, for which the max response is -15.6% and the compound was called inactive.
For `OC[C@@H](O)[C@H](O)[C@H](O)[C@@H](O)CO`, the call was inactive.
Turning to `O=C(NC1CCOCC1)c1ccc(-c2cc(-c3cn[nH]c3-c3ccccn3)ccn2)cc1`, the max response is 2.12% and the call was inactive.
For `CCN1CCC[C@H]1CNC(=O)c1cc(S(N)(=O)=O)ccc1OC` the same measures were -3.98% and “inactive”.
`COc1ccc(C2CC(c3ccccc3)=NN2c2ccc(S(N)(=O)=O)cc2)cc1` (stereo not given): the max response is 3.54% and 1.7%.
For `Clc1ccc(Cn2c(CN3CCCC3)nc3ccccc32)cc1`, the max response was -16.9% and the result was inactive.
For `O=C(O)Cc1cccc2ccccc12` the same measures were -10.3% and “inactive”.
As to `C[C@@H](O)[C@H]1C(=O)N2C(C(=O)O)=C(S[C@@H]3CN[C@H](C(=O)N(C)C)C3)[C@H](C)[C@H]12`, the max response is -2.71% and the compound was classed as inactive.
On to `CC(=O)Oc1cc2c(s1)CCN(C(C(=O)C1CC1)c1ccccc1F)C2` (stereo not given), for which the max response is 0.622%.
For the compound `CC(=O)CCCCn1c(=O)c2c(ncn2C)n(C)c1=O`, the max response was -9.06% and the compound was called inactive.
As for `O=C(CCN1CCN(C(=O)OCc2cc(Cl)cc(Cl)c2)CC1)c1ccc2[nH]c(=O)oc2c1`, the max response is -8.98% and -29.3%.
Regarding `COc1ncc(-c2ccc3nccc(-c4ccnnc4)c3c2)cc1NS(=O)(=O)c1ccc(F)cc1F`, the Potency was 0.0065 µM (active) and the max response was -157%.
`O=C(O)CCc1nc(-c2ccccc2)c(-c2ccccc2)o1`: the max response is -18.5% and the compound was classed as inactive.
`CNC(=O)c1ccc2cc(C3(O)CCn4cncc43)ccc2c1` (stereo not given): the max response was 0.87% and the outcome was inactive.
With `COc1ccccc1N1CCN(CCCNc2cc(=O)n(C)c(=O)n2C)CC1`, the result was inactive.
As to `CS(=O)c1ccc(-c2nc(-c3ccc(F)cc3)c(-c3ccncc3)[nH]2)cc1` (stereo not given), the max response was 2.48%.
In the case of `CC(C)C(=O)Oc1ccc(CO)cc1[C@H](CCN(C(C)C)C(C)C)c1ccccc1`, the max response was -23.8% and the outcome was inactive.
As for `Cc1cnc(C(=O)O)c[n+]1[O-]`, the compound was called inactive.
Take `CC[C@]1(O)C[C@@H]2CN(CCc3c([nH]c4ccccc34)[C@@](C(=O)OC)(c3cc4c(cc3OC)N(C)[C@H]3[C@@](O)(C(=O)OC)[C@H](OC(C)=O)[C@]5(CC)C=CCN6CC[C@]43[C@@H]65)C2)C1`: the max response is 0.756% and the result was inactive.
For `COc1ccc2cc(-c3nc(-c4ccc(S(C)=O)cc4)[nH]c3-c3ccncc3)ccc2c1` (stereo not given) the same measures were -7.74% and “inactive”.
With `CCN(CC)CCNC(=O)c1ccc(N)cc1`, the max response was 0.0096% and the outcome is “inactive; activator”.
For the compound `CC(C)(C)c1cc(C(=O)O)c(NC(=O)Nc2ccc3[nH]ncc3c2)s1`, the max response was -3.43% and the outcome was inactive.
As for `COc1ccc2c(Oc3ccc(NC(=O)c4c(C)n(CC(C)(C)O)n(-c5ccccc5)c4=O)nc3)ccnc2c1`, the Potency is 11.6 µM (active) and the max response was -3.13%.
As for `NC(=O)c1ccc2nc(-c3ccc(Oc4ccc(Cl)cc4)cc3)[nH]c2c1`, the max response was -0.499% and the call was inactive.
As to `CCOc1ccc(Nc2nc(-c3c(C)nc4ccccn34)cs2)cc1`, the max response was 3.42% and the outcome was inactive.
Turning to `O=C(O)c1ccccc1C(=O)Nc1ccc(-c2ccccc2)cc1`, the call was inactive.
As to `CN(C)CCC(c1ccccc1)c1ccccn1` (stereo not given), the result was inactive.
`COC(=O)[C@@H]1[C@H]2C[C@H]3c4[nH]c5ccccc5c4CCN3C[C@@H]2CC[C@@H]1O`: the max response was 0.769% and the outcome was inactive.
For `O=C(Nc1ccccc1-c1cn2c(CN3CCNCC3)csc2n1)c1cnc2ccccc2n1` the same measures were 4.92% and “inactive”.
With `Cc1ccccc1C(C(=O)NC1CCCCC1)N(C(=O)Cn1ccnc1C)c1cccc(F)c1` (stereo not given), the compound was classed as inactive.
Consider `Cc1c(NC(=O)c2ccc(C(C)(C)C)cc2)cccc1-c1cn(C)c(=O)c(Nc2ccc(C(=O)N3CCOCC3)cc2)n1`, for which the max response is -8.79%.
Take `CCOC(=O)C1=C(N)Oc2ccc(Br)cc2C1C(C#N)C(=O)OCC` (stereo not given): the max response was -16.4% and the compound was classed as inactive.
Take `Cc1ccc(Nc2cc(-c3cccc(N4C(=O)c5ccccc5C4=O)c3)ncn2)cc1NS(C)(=O)=O`: the outcome was inactive.
As for `CC(C)[C@H](CO)Nc1nc(Nc2ccc(C(=O)O)c(Cl)c2)c2ncn(C(C)C)c2n1`, the max response is 4.58% and the call was inactive.
For `CCCNC(=O)NS(=O)(=O)c1ccc(Cl)cc1` the same measures were -1.01% and “inactive”.
Regarding `COc1cc2ncnc(-n3nc(-c4ccccn4)nc3N)c2cc1OC`, the Potency was 3.17 µM (active) and the call was inactive.

Another assay concerns KB-3-1. The description is as above. As to conditions: Five cell lines viability, CellTiter-Glo ATP luminescence, 48-72 h; max response: hits give low values. Put shortly:
as §1
Turning to `O=C(O)c1cc(-c2ccccc2)nc2ccccc12`, the max response is -3.95% and -19% and 4.62%.
For the compound `OC[C@@H](O)[C@H](O)[C@H](O)[C@@H](O)CO`, the max response was -5.61% and 12.2%.
On the same count and under the same terms, the figure for `O=C(NC1CCOCC1)c1ccc(-c2cc(-c3cn[nH]c3-c3ccccn3)ccn2)cc1` is -6.4% and 1.2%.
On to `CCN1CCC[C@H]1CNC(=O)c1cc(S(N)(=O)=O)ccc1OC`, for which the max response was -2.45% and the compound was classed as inactive.
With `COc1ccc(C2CC(c3ccccc3)=NN2c2ccc(S(N)(=O)=O)cc2)cc1` (stereo not given), the max response was -15.8%.
On the same count and under the same terms, the figure for `Clc1ccc(Cn2c(CN3CCCC3)nc3ccccc32)cc1` is 4.33% and 5.03%.
Still for that read-out and setting: next, `O=C(O)Cc1cccc2ccccc12`: 13.8% and -7.33%; `C[C@@H](O)[C@H]1C(=O)N2C(C(=O)O)=C(S[C@@H]3CN[C@H](C(=O)N(C)C)C3)[C@H](C)[C@H]12`: -4.18%.
Turning to `CC(=O)Oc1cc2c(s1)CCN(C(C(=O)C1CC1)c1ccccc1F)C2` (stereo not given), the Potency was 4.69 µM (active) and the max response is -10.7%.
On to `CC(=O)CCCCn1c(=O)c2c(ncn2C)n(C)c1=O`, for which the max response is -13.9% and the result was inactive.
In the case of `O=C(CCN1CCN(C(=O)OCc2cc(Cl)cc(Cl)c2)CC1)c1ccc2[nH]c(=O)oc2c1`, the max response is -3.38% and 0.622%.
Turning to `COc1ncc(-c2ccc3nccc(-c4ccnnc4)c3c2)cc1NS(=O)(=O)c1ccc(F)cc1F`, the Potency was 590 nM (active) and 103 nM (active).
Take `O=C(O)CCc1nc(-c2ccccc2)c(-c2ccccc2)o1`: the max response is -6.48% and the call was inactive.
For `CNC(=O)c1ccc2cc(C3(O)CCn4cncc43)ccc2c1` (stereo not given) the same measures were -2.71% and “inactive”.
With `COc1ccccc1N1CCN(CCCNc2cc(=O)n(C)c(=O)n2C)CC1`, the max response was 10% and -5.34% and -7.87%.
`CS(=O)c1ccc(-c2nc(-c3ccc(F)cc3)c(-c3ccncc3)[nH]2)cc1` (stereo not given): the outcome was inactive.
For the compound `CC(C)C(=O)Oc1ccc(CO)cc1[C@H](CCN(C(C)C)C(C)C)c1ccccc1`, the max response is -1.04% and 2.37%.
In the case of `Cc1cnc(C(=O)O)c[n+]1[O-]`, the max response is 1.54% and 2.87% and -1.62%; the compound was called inactive.
For `CC[C@]1(O)C[C@@H]2CN(CCc3c([nH]c4ccccc34)[C@@](C(=O)OC)(c3cc4c(cc3OC)N(C)[C@H]3[C@@](O)(C(=O)OC)[C@H](OC(C)=O)[C@]5(CC)C=CCN6CC[C@]43[C@@H]65)C2)C1`, the Potency is 2.91 µM (active) and 18.4 nM (active).
`COc1ccc2cc(-c3nc(-c4ccc(S(C)=O)cc4)[nH]c3-c3ccncc3)ccc2c1` (stereo not given): the max response was 4.38%.
Take `CCN(CC)CCNC(=O)c1ccc(N)cc1`: the max response is -16.7% and the outcome was inactive.
For `CC(C)(C)c1cc(C(=O)O)c(NC(=O)Nc2ccc3[nH]ncc3c2)s1` the same measures were -9% and “inactive”.
Regarding `COc1ccc2c(Oc3ccc(NC(=O)c4c(C)n(CC(C)(C)O)n(-c5ccccc5)c4=O)nc3)ccnc2c1`, the max response was 3.31%.
Turning to `CCOc1ccc(Nc2nc(-c3c(C)nc4ccccn34)cs2)cc1`, the Potency is 33.2 nM (active) and 32.6 nM (active).
Take `O=C(O)c1ccccc1C(=O)Nc1ccc(-c2ccccc2)cc1`: the max response was 9.98% and the compound was called inactive.
On to `CN(C)CCC(c1ccccc1)c1ccccn1` (stereo not given), for which the max response was -8.17% and 1.69%.
Same read-out and setting: next, `COC(=O)[C@@H]1[C@H]2C[C@H]3c4[nH]c5ccccc5c4CCN3C[C@@H]2CC[C@@H]1O`: -4.37% and 9.99%; `Cc1ccccc1C(C(=O)NC1CCCCC1)N(C(=O)Cn1ccnc1C)c1cccc(F)c1` (stereo not given): 1.35% and 1.14%; `Cc1c(NC(=O)c2ccc(C(C)(C)C)cc2)cccc1-c1cn(C)c(=O)c(Nc2ccc(C(=O)N3CCOCC3)cc2)n1`: 3.17% and -18.9%.
On to `CCOC(=O)C1=C(N)Oc2ccc(Br)cc2C1C(C#N)C(=O)OCC` (stereo not given), for which the max response is -1.43% and the result was inactive.
Turning to `Cc1ccc(Nc2cc(-c3cccc(N4C(=O)c5ccccc5C4=O)c3)ncn2)cc1NS(C)(=O)=O`, the max response is 6.32% and the compound was classed as inactive.
For the compound `CC(C)[C@H](CO)Nc1nc(Nc2ccc(C(=O)O)c(Cl)c2)c2ncn(C(C)C)c2n1`, the compound was classed as inactive.
Consider `CCCNC(=O)NS(=O)(=O)c1ccc(Cl)cc1`, for which the max response was -1.87% and 8.57%.
`COc1cc2ncnc(-n3nc(-c4ccccn4)nc3N)c2cc1OC`: the compound was classed as inactive.
